Shown are actives, neighbours in structure and some others; about 12% of the full set was active somewhere.
JMJD2A Tudor inh: JMJD2A Tudor domain (human) inhibition. Potency, µM (titrated, usually from 114 µM), most hits filed as inhibitors. 390,000 compounds, 4.4% hits. AlphaScreen JMJD2A-Tudor / H3K4me3 peptide binding. O75164; further: nearly all actives have a fitted effect of over 50% in size
G9a block: blocks human histone lysine methyltransferase G9a; Q96KQ7; G9a H3K9 monomethylation, AlphaScreen, 2 h; Potency, µM (doses to about 102 µM), actives largely listed as inhibitors; 350,000 compounds, 8.8% hits; further: nearly all actives have a fitted effect of over 75% in size
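Step 1: enzyme (final 20 nM) with compound, 15 min RT. Step 2: substrate peptide 500 nM and SAM 20 uM, 2 h RT. Step 3: anti-H3K9me1 antibody and AlphaScreen beads, 10 min, then plate read.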
HP1b chromo inh: inhibitors of HP1-beta chromodomain binding to methylated histone tails; AID 540317; P83916; AlphaScreen HP1-beta / biotin-H3K9me3 peptide binding; 390,000 compounds, 0.56% hits; Potency, µM (series often up to 114 µM), most hits filed as inhibitors; further: nearly all actives have a fitted effect of over 70% in size
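Compound inhibition of the preformed complex between 50 nM HP1-beta and 50 nM biotinylated H3K9me3 peptide was read by AlphaScreen. Buffer was PBS pH 7.4 with 0.01% Tween-20. Incubations ran 30 min at room temperature, with 10 ug/mL donor/acceptor beads.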
PI5P4Ka inh: PI5P4K alpha (human) kinase inhibition | P48426 | AID 652105 | max response, % | PI5P4Kalpha enzyme, ADP-Glo luminescence, 60 min; active compounds read low | 330,000 compounds, 1.2% hits; active means max response of -50% or lower; inconclusive means between -30% and -50%; inactive means -30% or higher; further: value at the top dose of about 77 µM
Target sequence (P48426 whole entry, looked up): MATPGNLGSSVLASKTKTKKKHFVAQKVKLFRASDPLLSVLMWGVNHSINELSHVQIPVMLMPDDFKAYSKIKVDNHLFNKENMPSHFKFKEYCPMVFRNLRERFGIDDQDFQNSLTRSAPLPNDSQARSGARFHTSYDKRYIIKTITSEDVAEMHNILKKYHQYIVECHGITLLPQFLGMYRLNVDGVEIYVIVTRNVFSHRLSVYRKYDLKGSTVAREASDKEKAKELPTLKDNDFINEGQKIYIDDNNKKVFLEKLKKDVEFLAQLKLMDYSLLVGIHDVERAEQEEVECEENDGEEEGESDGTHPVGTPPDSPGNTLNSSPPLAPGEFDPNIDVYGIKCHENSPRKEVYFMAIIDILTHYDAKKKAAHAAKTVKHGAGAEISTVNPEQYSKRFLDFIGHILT
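Reactions run in 0.038 M HEPES pH 7.4, 0.28 mM EGTA, 0.1% CHAPS and 5% DMSO, with PI5P4Kalpha, substrate, compound and 5 microM ATP final, one hour at room temperature. Readout is ADP-Glo luminescence.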
BAZ2B block: blocks human BAZ2B. AlphaScreen BAZ2B-H3K14Ac peptide displacement. Potency, µM (titrated, usually from 114 µM), hits mostly inhibitors. 360,000 compounds, 4.4% hits. AID 504333; further: nearly all actives have a fitted effect of over 60% in size
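Multi-concentration screen (max 110 uM) measuring displacement of acetylated histone H3 peptide from BAZ2B by AlphaScreen, using 50 nM protein, 50 nM peptide and 10 ug/mL streptavidin donor plus Ni-chelate acceptor beads.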
PLK1 PBD inh: blocks phosphopeptide binding to human PLK1 polo-box domain. 360,000 compounds, 2.8% hits. Potency, µM, most hits filed as inhibitors. Plk1 PBD binding of FITC phosphopeptide, fluorescence polarization. AID 720504. P53350; further: series mostly up to about 57 µM; nearly all actives have a fitted effect of over 65% in size
Each line names hits and unclear results; the compound was inactive in the other large screens; ! = repeats disagree. Unless noted, the call rests on the fitted dose curve; in most records, active means well fitted curve in the direction sought with a large enough effect; inconclusive means small, poorly fitted or top-dose-only effect, or another doubt; inactive means no such curve, though single readings can be large; an effect the other way counts as inactive or inconclusive.

C=CCc1cccc2cc(C(=O)O)c(=O)oc12	none
O=C(NCC1CCCN1S(=O)(=O)c1cccs1)c1ccccc1F (stereo not drawn)	none
C#CCOCCOCCOCCNc1nc(N2CCN(C(=O)[C@H](CCCCN)n3cc(C(N)CO)nn3)CC2)nc(N2CCN(C(=O)[C@H](CCC(=O)O)n3cc(C(N)Cc4ccc(O)cc4)nn3)CC2)n1 (stereo partly drawn)	G9a block inconclusive, BAZ2B block 17.8µM (no result: JMJD2A Tudor inh, HP1b chromo inh, PI5P4Ka inh, PLK1 PBD inh)
O=C(CN1CCCC1)N/N=C/c1ccc(-c2cccc(Cl)c2)o1	JMJD2A Tudor inh inconclusive
CCOC(=O)c1c(CSc2ccccc2)n(C)c2ccc(O)c(CN3CCN(C)CC3)c12	JMJD2A Tudor inh 44.7µM, BAZ2B block inconclusive (no result: G9a block)
COC(=O)[C@H](C)NC(=O)NCCC1=CCCCC1	JMJD2A Tudor inh 71µM, PLK1 PBD inh 30µM
COc1ccc(-c2cn3nc(N4CCCC(C(=O)Nc5cc(C)cc(C)c5)C4)sc3n2)cc1 (stereo not drawn)	G9a block inconclusive (no result: PI5P4Ka inh, PLK1 PBD inh)
CC(C)C(=O)NC(=S)Nc1ccccn1	JMJD2A Tudor inh inconclusive, G9a block 56µM
O=C(c1ccc2c(c1)CCCC2)N1CCN(c2nc3c(F)cccc3s2)CC1	none (no result: PI5P4Ka inh, PLK1 PBD inh)
O=C1CN(S(=O)(=O)c2ccc3c(c2)OCCO3)CCN1S(=O)(=O)c1c(F)cccc1F	none (no result: G9a block, HP1b chromo inh, PI5P4Ka inh, BAZ2B block, PLK1 PBD inh)
CC(C)(C)Nc1nc(SCC(=O)Nc2ccccc2Cl)nc(N2CCOCC2)n1	BAZ2B block 79µM (no result: G9a block)
Cc1nnc(N/N=C/C(C)c2ccccc2)[nH]c1=O (stereo not drawn)	JMJD2A Tudor inh 0.89µM, G9a block inconclusive
O=C(CCCN1C(=O)/C(=C\c2ccco2)SC1=S)Nc1ccc(O)cc1C(=O)O	JMJD2A Tudor inh 22µM, G9a block 10µM, HP1b chromo inh 25µM, PI5P4Ka inh inconclusive, BAZ2B block 14µM, PLK1 PBD inh 17µM
COCCNC(=O)/C(C#N)=C/c1ccccc1Br	JMJD2A Tudor inh 18µM, PI5P4Ka inh -63, PLK1 PBD inh 24µM
COc1ccccc1CN1CCN(Cc2ccc3ccccc3c2)CC1	JMJD2A Tudor inh 8.91µM, G9a block 7.94µM, HP1b chromo inh inconclusive, BAZ2B block 22.4µM
NC1=C(Br)C(=O)c2ncccc2C1=O	JMJD2A Tudor inh inconclusive, HP1b chromo inh inconclusive, PLK1 PBD inh 7.5µM (no result: G9a block, BAZ2B block)
CN1CCc2nc(SCC(=O)Nc3ccc(OC(F)(F)F)cc3)c(C#N)c(-c3cccs3)c2C1	JMJD2A Tudor inh inconclusive, PLK1 PBD inh inconclusive
COc1cc(NC(=O)CSc2nc3ncccc3o2)cc(OC)c1	HP1b chromo inh inconclusive (no result: PI5P4Ka inh, PLK1 PBD inh)
CCOc1cc([C@@H]2C[C@H]3CN(c4ccccc4)C(=O)[C@]34CCCN24)ccc1OC	G9a block 50µM
Cc1ccc(S(=O)(=O)/N=C2\C=C(NS(=O)(=O)c3ccccc3)C(=O)c3ccccc32)cc1	JMJD2A Tudor inh 32µM, HP1b chromo inh inconclusive, PI5P4Ka inh inconclusive, PLK1 PBD inh 15µM (no result: G9a block, BAZ2B block)
CC1Nc2nc(N(C)C)[nH]c(=O)c2NC1C (stereo not drawn)	JMJD2A Tudor inh 28µM, G9a block 3.2µM, BAZ2B block inconclusive, PLK1 PBD inh inconclusive
Cc1ccc2nc(-c3ccc(NC(=O)C(F)(F)F)cc3)sc2c1	none (no result: PI5P4Ka inh, PLK1 PBD inh)
CC(=O)N1CCN(C(=O)C(Cc2ccccc2)NC(=O)c2ccccc2)CC1 (stereo not drawn)	none
CC(=O)Nc1cc(-c2cccc(C(=O)NCCO)c2)cn2c(-c3ccc(F)c(Cl)c3)cnc12	none (no result: JMJD2A Tudor inh, G9a block, HP1b chromo inh, BAZ2B block)
CCOC(=O)c1ccc(NC(=O)CSc2nc3ccccc3c(=O)n2CCNC(C)=O)cc1	none (no result: PI5P4Ka inh, PLK1 PBD inh)
CC(=O)c1ccc(NC(=S)NNC(=O)NC2CCCCC2)cc1	G9a block 8.91µM, PI5P4Ka inh inconclusive, BAZ2B block inconclusive
COc1ccc(C(=O)NNC(=O)Cc2nc3nc(C)cc(C)n3n2)cc1	G9a block 0.35µM
Cc1ccc(OC(C)C(=O)Nc2ccccc2C(=O)N2CCN(C)CC2)cc1 (stereo not drawn)	G9a block 40µM
